Here are results for 40 compounds from PubChem BioAssay (Tox21).

Inconclusive results are not listed. Where a call stands in place of a potency, no number is given. The source made the active and inactive calls. Calls come from the whole dose curve; as a rule, active = well fitted cell-killing curve with a large enough effect in the repeat runs; inconclusive = weak or mixed curves; inactive = flat fitted curve, though single readings scatter.
Potency is the fitted concentration of half-maximal effect.

This test is described as follows: qHTS RealTime-Glo MT Cell Viability Assay in HepG2 cells - 8 hour (AID 1224873). Note: nearly all actives have a fitted effect of over 55% in size. To be noted: RealTime-Glo luminescence; series mostly up to 76.8 µM. From the text: National Center for Advancing Translational Sciences [NCATS]
NIH Chemical Genomics Center [NCGC]
U.S. Environmental Protection Agency [EPA]
National Institutes of Environmental Health Sciences [NIEHS]
National Toxicology Program [NTP]
U.S. Food and Drug Administration [FDA]
Measure of cell viability is critical in the cell-base assay. Analysis of cell viability is necessary for the characterization of cell responses to cytotoxic drugs and environmental stress. A RealTime-Glo MT Cell Viability Assay to monitor cell viability in real time of continues cell culture during 40 hours of compound treatment was used to screen Tox21 10K library compounds in HepG2 cells. The RealTime-Glo MT Cell Viability Assay is a nonlytic, homogeneous, bioluminescent method to measure cell viability in real time using a simple, plate-based method. The assay involves adding NanoLuc luciferase and a cell-permeant prosubstrate to cells in culture. Viable cells reduce the proprietary prosubstrate to generate a substrate for NanoLuc luciferase. This substrate diffuses from cells into the surrounding culture medium, where it is rapidly used by the NanoLuc Enzyme to produce a luminescent signal. The signal correlates with the number of viable cells, making the assay well suited for cytotoxicity studies.
Tox21 Assay Protocol Summary:
The mixture of HepG2 cell suspension and reagents were dispensed at 600cells/6 ul/well in 1536-well tissue culture treated black solid bottom plates using a Multidrop dispenser. After the assay plates were incubated at a 37 C/5% CO2 incubator for 5 hours, 23 nL of compounds dissolved in DMSO, positive and negative controls was transferred to the assay plate by a pintool work station. The plates were incubated at 37 C for 40 hours. The luminescence intensity were measured at 0h, 8h, 16h, 24h, 32h and 40h time points using ViewLux plate reader during compound treatment.
In general terms: In qHTS, concentration-response curves come from the screen itself.
As for `C=COCC1CCC(CO)CC1` (stereo not given), the Potency entry is “inactive”. On the same count and under the same terms, the same measure for `CC(C)(C)c1ccc(O)c(O)c1`: 34.7 µM (active). Same read-out and setting: the same measure for `CCc1ccc(O)c(OC)c1`: “inactive”; for `CC1=CC(C)C(C=O)CC1` (stereo not given): “inactive”. Regarding `N[C@@H](C(=O)N[C@@H]1C(=O)N2C(C(=O)O)=C(Cl)CS[C@H]12)c1ccccc1`, the viability change, negative = cytotoxic was 3.66% [at 6.97 µM] (inactive). Turning to `COC(=O)CC(C)=O`, the Potency result is “inactive”. Same read-out and setting: the value for `COC(C)(C)CCCC(C)CC=O` (stereo not given) was “inactive”.

With `CC1(C)C(O)C(C)(C)C1O` (stereo not given), the Potency entry was “inactive”. As to `O=C(O)CN(CCOCCOCCN(CC(=O)O)CC(=O)O)CC(=O)O`, the viability change, negative = cytotoxic is -0.725% [at 0.29 µM] (inactive). For the compound `N=C(N)c1ccc2cc(OC(=O)c3ccc(N=C(N)N)cc3)ccc2c1`, the Potency entry was “inactive”.

`NS(=O)(=O)c1cc2c(cc1Cl)NC(C1CC3C=CC1C3)NS2(=O)=O` (stereo not given): the Potency result was “inactive”. For the compound `NCCCNCCSP(=O)(O)O`, the viability change, negative = cytotoxic was 0.144% [at 6.97 µM] (inactive). With `N#Cc1ccc(C2CCCc3cncn32)cc1` (stereo not given), the Potency entry was “inactive”. Consider `C[C@](N)(Cc1ccc(O)cc1)C(=O)O`, for which the viability change, negative = cytotoxic is 1.11% [at 6.97 µM] (inactive). For `CC/C=C\CCOC(C)=O`, the Potency result is “inactive”. For the compound `N=c1nc(N2CCCCC2)cc(N)n1O`, the Potency entry is “inactive”.

Turning to `C[N+](C)(C)CC(O)CC(=O)[O-]` (stereo not given), the Potency entry is “inactive”. For `NS(=O)(=O)c1cc(C(=O)NN2C[C@H]3[C@H]4CCC(C4)[C@H]3C2)ccc1Cl`, the Potency entry is “inactive”. On the same count and under the same terms, the same measure for `CC(C)(CC(=O)O)C(=O)O`: “inactive”; for `ClC(Cl)(Br)Br`: “inactive”. Turning to `CCC(C)S` (stereo not given), the viability change, negative = cytotoxic was 0.999% [at 2.72 µM] (inactive). On to `NC(=O)COCCN1CCN(C(c2ccccc2)c2ccc(Cl)cc2)CC1` (stereo not given), for which the Potency result was “inactive”. For the compound `O=c1n(CCO)c(=O)n(CCO)c(=O)n1CCO`, the Potency result was “inactive”. For the compound `CC(=O)OCC(=O)[C@@]1(O)CC[C@H]2[C@@H]3CCC4=CC(=O)CC[C@]4(C)[C@H]3C(=O)C[C@@]21C`, the Potency entry was “inactive”. As to `C=CCS(=O)(=O)O`, the Potency result was “inactive”. On to `CCCCCCCCCCCCCCCCC`, for which the Potency entry is “inactive”. The same measure, in the same setting: the same measure for `CO[C@]12C[C@@H](COC(=O)c3cncc(Br)c3)CN(C)[C@@H]1Cc1cn(C)c3cccc2c13`: “inactive”; for `C=CCCCCCCCCC=O`: “inactive”; for `C[C@@H]1CCN(C(=O)[C@H](CCCN=C(N)N)NS(=O)(=O)c2cccc3c2NC[C@H](C)C3)[C@@H](C(=O)O)C1`: “inactive”.

For `Nc1cc(=O)[nH]c(N)n1`, the Potency result was “inactive”. With `CCc1nccnc1CC`, the viability change, negative = cytotoxic was 1.16% [at 15.8 µM] (inactive). For the compound `CC(=O)Nc1c(I)cc(I)c(C(=O)O)c1I`, the Potency entry is “inactive”. Still for that read-out and setting: the same measure for `CC(=O)c1ccccc1O`: “inactive”; for `CCOC(=O)c1cccc(N)c1`: “inactive”; for `CC(C)(C)c1nnc(NS(=O)(=O)c2ccccc2)s1`: “inactive”. Same read-out and setting: the same measure for `CC(C)OC(=O)c1ccccc1`: “inactive”; for `Cc1nc2c([nH]1)c(=O)n(C)c(=O)n2Cc1ccco1`: “inactive”; for `O=C(O)CCCl`: “inactive”. Regarding `CC(C)NCCCC1(C(N)=O)c2ccccc2-c2ccccc21`, the Potency entry was “inactive”. On the same count and under the same terms, the value for `COc1nc(N)nc2c1ncn2[C@@H]1O[C@H](CO)[C@@H](O)[C@@H]1O` was “inactive”.
